Source: PubChem BioAssay (DiRusso Lab, Biochemistry Department, University of Nebraska)
The full list was thinned out, with hits kept by preference.
Algae TAG accum: inducers of TAG accumulation in Chlamydomonas, primary screen, qHTS, Chlamydomonas reinhardtii. Nile Red fluorescence, 72 h. calls only at 10 µM (by protocol). 44,000 tested, 0.84% active. AID 1159537, 2015; call rule not given here;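 also: hits raise Nile Red signal meaning more stored TAG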
The depositor's hits bear a star; i = inactive; + = active, no number.

SMILES	Algae TAG accum
Cc1cc(Cl)cc(C)c1OCCn1ccnc1	+
O=C(Nc1ccc(F)cc1)c1cccc(Cl)c1Cl	i
Nc1nnc(SCC(=O)NCC(=O)c2ccccc2)s1	i
Cn1c(SCC(=O)NCc2ccccc2)nnc1-c1ccc(NC(=O)c2ccccc2F)cc1	i
O=C(Nc1ccccc1)c1cc(S(=O)(=O)N2CCCCC2)ccc1Cl	i
COc1cc(NC(=O)C(Cl)(Cl)Cl)ccc1NC(=O)c1cc2ccccc2o1	i
O=C(NCC1CCCO1)c1ccc(F)cc1 (stereo not given)	i
COc1ccc(CCN(C(C)=O)C2CC(=O)N(c3ccc(Br)cc3)C2=O)cc1OC (stereo not given)	i
CC1CCCC(NC2CCN(Cc3ccccc3)CC2)C1 (stereo not given)	i
Cc1c(NC(=O)c2c(O)c3ccccc3n(C)c2=O)c(=O)n(-c2ccccc2)n1C	i
O=C(Nc1cccc(Cl)c1)c1ccc([N+](=O)[O-])cc1Cl	i
Oc1ccc(Br)cc1CN1CCN(CC2CC3C=CC2C3)CC1 (stereo not given)	+
O=[N+]([O-])c1ccc(N2CCN(Cc3ccsc3)CC2)cc1	i
CCOC(=O)N1CCN(c2cc(N3CCCCC3)c(F)cc2[N+](=O)[O-])CC1	i
COc1ccccc1CC(=O)NC1CC(C)(C)NC(C)(C)C1	i
CCN1CCN(C/C=C/c2ccccc2)CC1	i
C/C(=C\c1ccccc1)CN1CCN(C)CC1	+
COc1ccc(S(=O)(=O)N(CC(=O)Nc2ccccc2F)c2cc(C)cc(C)c2)cc1OC	i
c1ccc(CN2CCC(N3CCN(C4CC5CCC4C5)CC3)CC2)cc1 (stereo not given)	+
COc1cc([N+](=O)[O-])ccc1NC(=O)c1ccccc1F	i
COc1ccc(C(=O)Nc2ccc(C(C)C)cc2)cc1[N+](=O)[O-]	i
COc1ccc(-c2c(C)[nH]n3c(=O)cc(-c4ccccc4)nc23)cc1	i
CCc1ccc(CN2CCSCC2)cc1	i
Cc1ccc(NC(=O)c2cc(S(=O)(=O)N3CCOCC3)ccc2Br)cc1	i
COc1cc([N+](=O)[O-])ccc1NC(=O)c1c(F)c(F)c(F)c(F)c1F	+
SMILES	Algae TAG accum
CCNc1ccc(N)c(C)c1C	i
CC1CC(Nc2ccccc2)c2ccccc2N1C(=O)Cc1cccs1 (stereo not given)	i
O=C(Nc1ccc([N+](=O)[O-])cc1)c1cccc(Cl)c1Cl	+
Cc1cc(C)c(OCCCCN2CCNCC2)c(C)c1	+
Cc1ccc(S(=O)(=O)c2cc3c(=O)n4cc(C)ccc4nc3n(Cc3ccccc3)c2=N)cc1	i
C=CCn1c(SCC(=O)c2ccc(OC)cc2)nnc1-c1ccncc1	i
CN(C)C1=C(Nc2cccc(Cl)c2)C(=O)c2ccccc2C1=O	i
CCCCc1ccc(-c2nc(-c3cccnc3)no2)cc1	i
c1ccc(N2CCN(Cc3ccco3)CC2)cc1	i
COc1ccc(O)c(CN2CCN(Cc3ccccc3[N+](=O)[O-])CC2)c1	i
Cc1ccc(OCCn2ccnc2)c(Cl)c1	i
Cc1ccc(S(=O)(=O)N2CCC(N3CCCCC3)CC2)cc1	i
O=C(C1COc2ccccc2O1)N1CCN(Cc2ccccc2)CC1 (stereo not given)	+
COc1ccc(C(=O)Nc2ccc(O)c(C)c2C)cc1	i
CC1CN(C(=O)c2cccc(F)c2)C(C)CN1C(=O)c1cccc(F)c1 (stereo not given)	i
CCC(C)c1ccccc1OCCCCN1CCCC1 (stereo not given)	+
CCOc1ccc(C(=O)NCCC(=O)O)cc1	i
O=C(c1ccc(F)cc1F)N1CCN(c2ccc([N+](=O)[O-])cc2F)CC1	i
CCN(CC)C(=O)CSc1nc2ccc(NC(=O)c3ccccc3)cc2s1	i
Cc1c(C=O)c(C=O)c(C)n1-c1cccc(SC(F)F)c1	i
CN1CCC(N(C)Cc2cccc(Oc3ccccc3)c2)CC1	+
CC(=O)c1cccc(NS(=O)(=O)c2cc(Cl)c(Cl)cc2Cl)c1	i
OCCN1CCN(C2C3CC4CC(C3)CC2C4)CC1 (stereo not given)	+
Cc1ccc(-n2cnc3ccccc3c2=O)cc1Br	i
COc1cc(/C=C(\C#N)c2ccc([N+](=O)[O-])cc2)c(OC)cc1Br	i
SMILES	Algae TAG accum
c1ccc(CN2CCC(N3CCN(Cc4ccccn4)CC3)CC2)cc1	i
COc1ccc(CN2CCN(Cc3cccc(OC)c3OC)CC2)cc1	i
COc1ccc(CN2CCN(Cc3ccccc3)CC2)c(OC)c1OC	+
O=C(O)C1C2C=CC(C2)C1C(=O)N1CCN(c2ccccc2)CC1 (stereo not given)	i
Cc1c(NC(=O)C23CC4CC(CC(C4)C2)C3)c(=O)n(-c2ccccc2)n1C	i
OC(COc1ccc(OCC(O)CN2CCCC2)cc1)CN1CCCC1 (stereo not given)	i
COc1ccc2c(C)nc(N=C(N)N)nc2c1	i
COc1ccc(CN2CCCN(C)CC2)c(OC)c1	i
Fc1cccc(F)c1CN1CCN(C/C=C/c2ccccc2)CC1	i
Brc1ccc(CN2CCC(N3CCOCC3)CC2)cc1	i
Cc1c(Cl)cccc1NC(=O)c1ccccc1NC(=O)CCC(=O)O	i
O=C(c1ccc(F)cc1)N1CCN(Cc2ccc([N+](=O)[O-])cc2)CC1	i
CC(C)NC(=O)CC1Nc2ccccc2NC1=O (stereo not given)	i
O=S(=O)(c1ccc(F)cc1)N1CCN(c2ccccc2)CC1	i
OC(COC1C2CC3CC(C2)CC1C3)CN1CCCCC1 (stereo not given)	i
O=C(CCCc1ccccc1)NC1C2CC3CC(C2)CC1C3 (stereo not given)	i
Clc1ccc(OCCCCN2CCCC2)c(Br)c1	+
COc1ccc(-c2nc3ccccc3o2)cc1NC(=O)c1cc(Cl)ccc1OC	i
COc1cc(C(=O)Nc2cccc(F)c2)cc(OC)c1OC	i
COc1cc(C(=O)Nc2ccc(S(=O)(=O)N3CCCCC3C)cc2)cc(OC)c1OC (stereo not given)	i
CC(=O)N(C1=C(N(C)C)C(=O)c2ccccc2C1=O)c1ccc(F)c(F)c1	i
O=C(CN1CCCCC1)NCC12CC3CC(CC(C3)C1)C2	+
Cc1ccc(CN(C)C2CCN(C)CC2)s1	+
CN(CC(O)COc1ccc(Br)cc1)C1CCCCC1 (stereo not given)	+
CC1CCN(S(=O)(=O)c2ccc(Cl)c(C(=O)Nc3ccc(C(=O)O)cc3)c2)CC1	i
SMILES	Algae TAG accum
Cc1ccc(N(CC(=O)Nc2ccccc2C(N)=O)S(C)(=O)=O)cc1C	i
Cc1ccc(-n2cnc3scc(-c4ccccc4)c3c2=O)cc1	i
O=C1c2ccccc2C(=O)N1CCCc1nc2ccccc2c(=O)n1-c1nccs1	i
CCN1CCN(CC(O)COCCC23CC4CC(CC(C4)C2)C3)CC1 (stereo not given)	+
COc1ccc(N2CCN(Cc3cc(OC)cc(OC)c3)CC2)cc1	i
Brc1ccccc1OCCCCN1CCCCC1	i
Cc1cc(-n2nc(C)cc2C)nc(N)n1	i
Cc1ccc(N(C=NC#N)CC(=O)c2ccccc2)cc1	i
C=CCn1c(SCC(=O)O)nnc1-c1ccc(Cl)cc1	i
CC(Oc1ccccc1)C(=O)Nc1ccc(Cl)cc1[N+](=O)[O-] (stereo not given)	i
COCCCNC(=O)c1c(NC(=O)c2ccccc2Br)sc2c1CCCC2	i
c1ccc(CN2CCN(C3CC4CCC3C4)CC2)cc1 (stereo not given)	+
COc1ccc(CN2CCN(c3ccccc3Cl)CC2)c(OC)c1OC	i
